In PubChem BioAssay (NCATS):
Records with an inconclusive call do not appear. Where a call stands in place of a potency, no number is given. Active and inactive are the calls of the source. Calls come from the whole dose curve; as a rule, active = well fitted inhibition curve with a large enough effect; inconclusive = small, poorly fitted or top-dose-only effect; inactive = flat fitted curve, though single readings scatter.

These compounds were tested against Calcium and integrin-binding protein 1 (Homo sapiens) (UniProt Q99828) (assay: Primary qHTS for Identification of Calcium Integrin Binding Protein 1 (CIB1) Competitor (AID 1508620;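 note: GST tagged CIB1 binding a fluorescein labelled alphaIIb integrin peptide tracer; top concentration of the series differs between compounds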)). Conditions: CIB1-GST / FITC-alphaIIb peptide fluorescence polarization; series mostly up to 114 µM.
Calcium and integrin-binding protein 1 (Homo sapiens), sequence (Q99828 whole entry, looked up): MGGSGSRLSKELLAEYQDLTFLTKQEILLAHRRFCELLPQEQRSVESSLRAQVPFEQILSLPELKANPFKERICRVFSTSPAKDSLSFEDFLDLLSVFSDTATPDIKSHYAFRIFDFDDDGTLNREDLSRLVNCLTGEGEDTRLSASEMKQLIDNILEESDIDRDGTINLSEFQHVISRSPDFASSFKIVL
Method in brief: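 Fluorescence polarization competition: CIB1-GST (1 uM final) preincubated with compound 15 min at room temperature, then FITC-labeled alphaIIb peptide (100 nM final) added for another 15 min. Polarization read at Ex 480/Em 540.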

Row | Compound | Potency
1 | Cc1ccc(C)c(OCCn2c(CCNC(=O)C3CCCCC3)nc3ccccc32)c1 | inactive
2 | N#Cc1nc(Nc2cc(F)cc(F)c2)c2ncn(CCCN3CCCC3)c2n1 | inactive
3 | CC(=O)NC(c1cc(F)c2cccnc2c1O)C(C)C (stereo not given) | inactive
4 | COc1ccc(OC)c(-c2nnc3n2N=C(c2ccc(OC)c(OCC4CC4)c2)CS3)c1 | inactive
5 | O=[S+]([O-])(c1c(F)cccc1F)N1CCN([S+](=O)([O-])c2cccc3nonc23)CC1 | inactive
6 | Cc1ccc(NS(=O)(=O)c2ccc3c(c2)CCN(C(=O)C(F)(F)F)C3)cc1C | inactive
7 | O=C(Nc1ccccn1)c1sc2ccc([N+](=O)[O-])cc2c1Cl | inactive
8 | C=CCNc1oc(C2CCCC2)nc1C#N | inactive
9 | O=S(=O)(c1ccc2c(c1)OCCO2)N1CCN(S(=O)(=O)c2ccc(F)c(F)c2F)CC1 | inactive
10 | COc1ccc(-c2nc3cccc(OC)c3c(=O)n2Cc2ccccc2)cc1COc1ccc(NC(C)=O)cc1 | inactive
11 | O=C(CSc1nnc(-c2cccc([S+](=O)([O-])N3CCCC3)c2)n1-c1ccccc1)Nc1cccc(F)c1 | inactive
12 | CC(=O)c1ccc(-c2csc3ncnc(Sc4nnnn4C)c23)cc1 | inactive
13 | O=C(O)c1ccc2c(c1)C(=O)N([C@H](Cc1ccc([N+](=O)[O-])cc1)C(=O)O)C2=O | inactive
14 | NC(=O)C1CCN(c2nc(-c3ccccc3C(F)(F)F)cs2)CC1 | inactive
15 | COc1ccnc(NC(=S)N2CCN(c3cccc(Cl)c3Cl)CC2)c1 | inactive
16 | O=S(=O)(c1ccccc1)N1CCN(c2nccc(-c3cccs3)n2)CC1 | inactive
17 | O=S(=O)(Nc1ccc2ccccc2c1)c1ccc(NCc2cccc(Cl)c2O)cc1 | inactive
18 | Cn1c2cc(S(C)(=O)=O)sc2c2cnn(Cc3ccccc3F)c(=O)c21 | inactive
19 | O=S(=O)(Nc1nccs1)c1ccc(NCc2cccc(O)c2)cc1 | inactive
20 | C/C(=C\c1ccc2c(c1)OCCO2)C1Nc2cccc3cccc(c23)N1 | inactive

Row | Compound | Potency
21 | O=C(CNC(=O)c1ccccc1)OC(C(=O)Nc1cc([N+](=O)[O-])ccc1F)c1ccccc1 (stereo not given) | inactive
22 | O=C1c2ccccc2NC(c2ccc(-c3cccs3)o2)N1O (stereo not given) | inactive
23 | Cc1ccc(-c2csc3ncnc(Sc4nnnn4C)c23)cc1 | inactive
24 | CC(C)(C)OC(=O)NCc1nnc(C(C(=O)OCc2ccccc2)c2ccccc2)s1 (stereo not given) | inactive
25 | O=C(O)CCc1cc(F)c(S(=O)(=O)N2CCN(S(=O)(=O)c3ccc4c(c3)OCCO4)CC2)cc1F | inactive
26 | CNc1nc(C#N)c(-c2cccc3ccccc23)o1 | inactive
27 | Cc1cc(N[S+](=O)([O-])c2ccc(NC(=O)Cc3ccc(Cl)nc3)cc2)no1 | inactive
28 | COc1ccc(C2Nc3ccccc3C(=O)N2Cc2ccco2)cc1CSc1c(C)cccc1C (stereo not given) | inactive
29 | Nc1cccc([S+](=O)([O-])N2CCCN([S+](=O)([O-])c3cccc(N)c3)CC2)c1 | inactive
30 | CC(Nc1nc(-c2ccccc2C(F)(F)F)nc2ccccc12)c1ccc(-c2ccccc2)cc1 (stereo not given) | inactive
31 | COc1ccc(CN(Cc2ccccc2)C(=O)c2ccc(OC)cc2O)cc1 | inactive
32 | O=C(Nc1ccc(N2CCOCC2)nc1)c1cccs1 | inactive
33 | CNc1oc(-c2ccc(F)cc2)nc1C#N | inactive
34 | Cc1ccc(Cl)cc1NS(=O)(=O)c1cc2c(cc1F)NC(=O)CC2 | inactive
35 | CC(=O)Nc1ccc(NC(=O)c2cnn3c(C)cc(C)nc23)cc1 | inactive
36 | Cc1cccc(-n2cnc3cc(C(=O)N4CCCCC4)ccc32)c1 | inactive
37 | COc1cc(-c2ccc3ncnc(N(C)Cc4csc(C)n4)c3c2)cc(OC)c1OC | inactive
38 | Fc1cc(Nc2nc(-c3ccncc3)nc3ccccc23)ccc1-c1cc(F)c(F)c(F)c1 | inactive
39 | COc1ccc(C2Nc3ccccc3C(=O)N2Cc2ccco2)cc1COc1ccccc1 (stereo not given) | inactive
40 | O=[S+]([O-])(Nc1nccs1)c1ccc(NCc2ccc(Cl)c(Cl)c2)cc1 | inactive
